# Most compounds without a hit are left out; they make up all but 10% or so of the library.
# Luciferase inh = inhibitors of firefly (Photinus pyralis) luciferase; P08659; purified P. pyralis luciferase, luminescence, biochemical; Potency, µM (titrated, usually from 115 µM), actives largely listed as inhibitors; 76,000 tested, 2.5% active; also: nearly all actives have a fitted effect of over 65% in size
#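 Purified 10nM P. pyralis luciferase with 10uM D-luciferin and 10uM ATP in 50mM Tris acetate pH 7.5, 10mM Mg acetate, 0.01% Tween-20, 0.05% BSA. qHTS titration; luminescence read by CCD imager.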
# GPT2 inhibitor = blocks human glutamate pyruvate transaminase 2 | AID 1671188 | Recombinant GPT2, coupled pyruvate oxidase/HRP Amplex Red fluorescence | Q8TD30 | 100,000 tested, 0.25% active | Potency, µM (doses to about 57.7 µM), most hits filed as inhibitors; also: nearly all actives have a fitted effect of over 60% in size
#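 Inhibition is scored from Amplex Red fluorescence generated when pyruvate oxidase and HRP act on pyruvate released by GPT2. Reactions contain 10ng/uL enzyme, 250uM a-KG and 2mM L-alanine and run 30 min at room temperature.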
# HEK293 tox = cytotoxic compounds in HEK 293 cells | HEK 293 viability, ATP luminescence (CellTiter-Glo), 48-72 h | Potency, µM (top dose mostly 115 µM), usual class: inhibitors | 94,000 tested, 6.6% active; also: nearly all actives have a fitted effect of over 60% in size
#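 Cells seeded first (HEK 293, 250 cells/well), then compound added by pintool. Incubation ran 48 or 72 hr at 37 degree Celsius. CellTiter-Glo was added and luminescence imaged after 10 min at room temperature.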
# NPR1 antag = antagonists of human natriuretic peptide receptor Npr1; Potency, µM (series often up to 46.3 µM), actives largely listed as inhibitors; 76,000 tested, 1.6% active; P16066; HEK293 hNpr1 GloSensor cGMP, ANP-stimulated luminescence; calls by dose curve; also: nearly all actives have a fitted effect of over 60% in size
#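 HEK293 cells stably expressing human Npr1 and cGMP GloSensor pGS-40F, loaded 2 h with 2% GloSensor reagent, given compound 30 min at room temperature. Luminescence read before and 20 min after 0.1 nM hNppA.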
# NIH3T3 tox = kills NIH 3T3 cells; 94,000 tested, 4.3% active; AID 1345082; Potency, µM (top dose mostly 96.7 µM), usual class: inhibitors; NIH 3T3 viability, CellTiter-Glo ATP luminescence, 48-72 h; also: nearly all actives have a fitted effect of over 55% in size
#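 Cytotoxicity is measured as loss of cellular ATP: NIH 3T3 cells (400/well) are exposed to compound for 48 or 72 hr at 37 °C, then CellTiter-Glo luminescence is imaged after 10 min at room temperature.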
# Numbers stand for hits; 0 = inactive; ? = inconclusive; - = no result given; ! = not confirmed by another sample. Unless noted, calls follow the shape of the dose curve; as a rule, active = well fitted curve in the direction sought with a large enough effect; inconclusive = small, poorly fitted or top-dose-only effect, or another doubt; inactive = no such curve, though single readings can be large; an effect the other way counts as inactive or inconclusive.
SMILES,Luciferase inh,GPT2 inhibitor,HEK293 tox,NPR1 antag,NIH3T3 tox
c1cc(-c2cc(-c3ccncc3)c3cncn3c2)c2[nH]ncc2c1,0,0,0,0,0
Cc1nnc2ccc(N3CCCC(NC(=O)c4cccc(Cl)c4)C3)nn12 (centres undefined),-,-,79.4µM,-,?
O=C1Nc2ccccc2C12CCN([S+](=O)([O-])c1ccsc1)CC2,0,?,45µM,0,0
CC(C)c1ccc(-c2cc(=O)c3ccccc3o2)cc1,-,0,-,-,-
Cc1cccc(CN2CC[C@@H]3OCC(=O)N(Cc4ccccc4)[C@H]3CC2)c1,0,0,100µM,0,100µM
COc1ccccc1CN1CCN(C(=O)c2ccc3c(c2)C(O)CCCCCN3C)CC1 (centres undefined),0,0,50.1µM,0,?
CC(C)(C)c1ccc(-c2cc(C[C@H]3CNCC[C@H]3CC(=O)N3CCC(n4c(=O)[nH]c5ccccc54)CC3)no2)cc1,0,0,22.4µM,0,25.1µM
CCOc1cccc(CNC(=O)[C@H]2CCC[C@H]2NC(=O)c2ccc(OC)cc2)c1,0,0,0,0,0
COc1ccccc1Nc1ccnc(N2CCN(C(=O)c3ccccc3C)CC2)n1,-,0,44.7µM,-,?
O=C(Nc1cccc(Br)c1)c1cnc(-c2ccccc2)nc1-c1ccncc1,0,0,40µM,?,?
Fc1ccccc1-c1noc(-c2nc(Cc3ccccc3)no2)n1,20µM,0,0,0,0
CSc1ccc(-c2cccc(C(=O)NCC(=O)NCCc3ccccc3)c2)cc1,-,0,?,-,?
O=C(Nc1cccc(C(F)(F)F)c1)N[C@H]1[C@H](O)[C@@H](N2CCN(c3ccccc3)CC2)[C@@H]2OC[C@H]1O2,0,0,?,0,?
Cc1cc2c(-c3cccc(OC(C)C)c3)nc(-c3c(C)noc3C)cc2[nH]1,0,0,28µM,0,50µM
CCC(CC)C(=O)NC[C@@H]1C=C(C)[C@H](Cc2nc3ccccc3n2C)C[C@H]1C(C)C,0,0,31.6µM,?,35.5µM
O=c1[nH]c(C2CCCN(Cc3cccc(-c4ccc(F)cc4F)c3)C2)nc2ccc(F)cc12 (centres undefined),0,0,40µM,?,?
CN(CC1CCOC1)C(=O)Nc1ccc(Br)cc1 (centres undefined),0,0,0,0,0
COC(=O)NC1CCCN(Cc2cccc(-c3ccc(C)c(Cl)c3)c2)C1 (centres undefined),-,0,45µM,-,?
Cc1nn(-c2ccccc2)c2c1C(C)N(CC1CN([S+](=O)([O-])C(C)C)C1)C2=O (centres undefined),-,-,?,-,0
Cc1ccc(Nc2ccnc(N3CCC(NC(=O)c4ccc(Cl)nc4)CC3)n2)cc1,-,0,39.8µM,-,39.8µM
O=C(NC1CCCCC1)N1Cc2[nH]cnc2C[C@H]1c1nc(-c2ccc3ccccc3c2)no1,25.1µM,0,0,0,0
O=C(Nc1ccc(=O)n2c1[C@@H]1C[C@@H](CN(C(=O)c3ccc(F)cc3)C1)C2)c1ccc2c(c1)OCO2,0,0,0,0,0
CSc1ccc(-c2cccc(C(=O)NCC(=O)NCc3ccc(C(F)(F)F)cc3)c2)cc1,-,0,45µM,-,?
CC(C)c1nc2c(c(-c3ccc(Cl)cc3)n1)CCN(Cc1ccc(N(C)C)cc1)CC2,-,0,0,-,0
Cn1c(C(=O)NCCc2cnc[nH]2)nc2nc(-c3ccccc3)c(Cl)cc21,?,0,?,0,28µM
SMILES,Luciferase inh,GPT2 inhibitor,HEK293 tox,NPR1 antag,NIH3T3 tox
COC(=O)CNC(=O)c1cc(-c2cccc(C(F)(F)F)c2)c2cccn2n1,-,0,?,-,?
COc1ccc(OC)c(CN2CCCn3nc(C)c(-c4cccnc4N4CCOCC4)c32)c1,0,0,0,0,?
O=C1c2cnc(-c3cncnc3)nc2OCCN1c1cccc(C(F)(F)F)c1,0,0,0,0,40µM
CN1c2cc(C(=O)Nc3ccc(F)c(Cl)c3)ccc2C(=O)N2CCCCC21 (centres undefined),0,0,?,0,?
COc1cccc(-c2cc(C3CCN(C(=O)Nc4ccccc4OC)CC3)[nH]n2)c1,0,0,31.6µM,0,?
O=C1C(N2CCN(S(=O)(=O)Cc3ccccc3F)CC2)CCN1Cc1ccccn1 (centres undefined),0,0,0,0,0
COc1ccc(C2Cn3nnc(-c4nc(-c5ccc(F)c(Br)c5)no4)c3CO2)cc1 (centres undefined),0,0,0,0,0
OCc1ccc(CN2Cc3[nH]cnc3C[C@H]2c2nc(-c3ccc4ccccc4c3)no2)o1,?,0,79µM,0,79µM
O=C(Cc1ccc(F)cc1)N1CCC(C(=O)N2CCC(c3ccccc3)CC2)CC1,-,0,?,-,?
O=C(c1nn(CC2CC2)c2c1CNCC2)N1CCC(Cc2ccccc2)CC1,-,0,?,-,40µM
COc1ccccc1-c1ccc(CN2CCCCC2C(=O)NCC2CC2)cc1 (centres undefined),-,-,45µM!,-,?
Cc1cccc(-c2noc([C@@H]3Cc4nc[nH]c4CN3)n2)c1,50µM,0,0,0,0
CC(=O)N1CCO[C@@H](COc2ccccn2)[C@@H]1c1ccccc1,-,0,0,-,0
CC(C)c1ccc(S(=O)(=O)N2CCC(CCc3nc(C4CCOCC4)no3)CC2)cc1,-,0,?,-,?
O=C(c1ccc(Cl)cc1)N1CCCC2(CN[S+](=O)([O-])c3cccnc3N2)C1 (centres undefined),-,-,0,-,0
Cc1ccc(-c2nnc([C@H]3CCN(C(=O)c4ccccc4)C3)o2)cc1,0,0,?,0,0
COc1ccc(C(=O)N2CCC3(CC2)CC(c2nc(C)no2)N(C)C3)cc1F (centres undefined),0,0,0,0,0
CC1=C[C@@H](CN2CCC(C(N)=O)CC2)[C@H](C(C)C)C[C@H]1Cc1nnc(-c2ccccc2F)o1,0,0,?,0,?
COc1ccccc1-c1[nH]nc2ncc(-c3ccccc3)nc12,-,0,-,-,-
Cc1cccc(-c2noc([C@@H]3Cc4nc[nH]c4CN3C(=O)Nc3cccc(C#N)c3)n2)c1,35.5µM,0,89.1µM,0,63.1µM
COc1ccc(-c2[nH]nc3ncc(-c4ccc(C)cc4)nc23)cc1F,0,0,45µM,0,40µM
COCC1CN(C)CC12CCN(Cc1cccc(OC)c1OC)CC2 (centres undefined),0,0,0,0,0
O=C(Nc1ccccc1Cl)C1CCCN(Cc2cccc(-c3ccc(F)cc3F)c2)C1 (centres undefined),-,0,32µM,-,35µM
O=C1Nc2ccccc2CN(CC2CCOCC2)C12CCNCC2,-,0,0,-,0
COc1cccc(-c2cn3cc(C(=O)NCc4cccnc4)nc3s2)c1,-,0,32µM,-,?
Cc1nnc2ccc(N3CCC(NC(=O)c4cccc(Cl)c4)C3)nn12 (centres undefined),-,-,0,-,?
